Results published in PubChem BioAssay (NCATS).
Inconclusive results are not listed. Calls of active or inactive are those of the source. Unless noted, the call rests on the fitted dose curve; in most records, active means well fitted curve in the direction sought with a large enough effect; inconclusive means small, poorly fitted or top-dose-only effect, or another doubt; inactive means no such curve, though single readings can be large; an effect the other way counts as inactive or inconclusive.

Columns and labels:
[1] = target: Cytochrome P450 3A4 (Homo sapiens) (UniProt P08684); assay: qHTS Assay for Inhibitors and Substrates of Cytochrome P450 3A4 (AID 884); further: potency means the concentration at half of the fitted maximal effect; nearly all actives have a fitted effect of over 50% in size
Sequence of Cytochrome P450 3A4 (Homo sapiens) (P08684 whole entry, looked up): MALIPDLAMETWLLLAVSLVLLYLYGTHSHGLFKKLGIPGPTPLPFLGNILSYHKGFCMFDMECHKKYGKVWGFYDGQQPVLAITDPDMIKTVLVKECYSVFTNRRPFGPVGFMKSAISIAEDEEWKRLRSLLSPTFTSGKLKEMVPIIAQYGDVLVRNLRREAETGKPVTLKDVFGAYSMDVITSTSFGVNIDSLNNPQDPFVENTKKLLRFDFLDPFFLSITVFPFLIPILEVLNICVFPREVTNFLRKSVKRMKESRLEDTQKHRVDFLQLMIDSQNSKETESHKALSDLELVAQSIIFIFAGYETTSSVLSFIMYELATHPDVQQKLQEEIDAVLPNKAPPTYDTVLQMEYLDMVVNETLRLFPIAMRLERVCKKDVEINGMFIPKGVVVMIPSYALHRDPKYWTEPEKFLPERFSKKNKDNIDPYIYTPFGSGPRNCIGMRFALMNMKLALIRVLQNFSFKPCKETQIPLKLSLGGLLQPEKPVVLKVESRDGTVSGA
Procedure, shortened: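 Luminescent readout of luciferin produced by CYP3A4 (20 nM) dealkylation of Luciferin-PPXE, 25 uM (its KM). NADPH-driven reaction ran 60 min at RT after 10 min compound preincubation; data scaled to 57 uM ketoconazole as 100% inhibition.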

[2] = target: Cytochrome P450 3A4 (Homo sapiens) (UniProt P08684); assay: qHTS Assay for Activators of Cytochrome P450 3A4 (AID 885); further: nearly all actives have a fitted effect of over 65% in size
Procedure, shortened: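 Luminescent readout of luciferin formed from 25 uM Luciferin-PPXE (KM level) by 20 nM CYP3A4 in 200 mM KPO4, with 60 min NADPH-driven reaction at room temperature after 10 min compound exposure. Ketoconazole (57 uM) defined 100% inhibition.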

[3] = system: Zika virus NS2B-NS3 protease; assay: Primary screen GU AMC qHTS for Zika virus inhibitors (AID 1347154);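 further: 0% = no-inhibitor control and -100% = no-enzyme control; nearly all actives have a fitted effect of over 70% in size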
Procedure, shortened: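 Fluorogenic AMC-substrate cleavage by noncovalent NS2B-NS3 protease complex (25 nM, pH 8.0 Tris buffer with Tween 20) followed for 15 minutes at room temperature (~20% conversion). Percent inhibition from ex340/em450 signal change, fitted by 4-parameter Hill equation.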

[4] = Primary qHTS for small molecule stabilizers of the endoplasmic reticulum resident proteome: Secreted ER Calcium Modulated Protein (SERCaMP) assay (AID 1508630); further: on the % scale 0 is the no-effect control and ±100 the full control effect
Procedure, shortened: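 The SH-SY5Y reporter protocol was run at 3 concentrations up to 38.3 uM (primary) or 11 concentrations (follow-up): 16 h compound, 100 nM thapsigargin for 4 h, then extracellular luciferase luminescence.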

[5] = target: Glucocorticoid receptor (Homo sapiens) (UniProt P04150); assay: GR-GFP Redistribution (AID 450;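 active means compounds whose dose series gives a full or clear partial fitted curve of increased nuclear translocation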; further: potency means the concentration at half of the fitted maximal effect); conditions: U2OS GR-GFP nuclear translocation, laser cytometry, 2 h
Sequence of Glucocorticoid receptor (Homo sapiens) (P04150 whole entry, looked up, the tested form may be a part): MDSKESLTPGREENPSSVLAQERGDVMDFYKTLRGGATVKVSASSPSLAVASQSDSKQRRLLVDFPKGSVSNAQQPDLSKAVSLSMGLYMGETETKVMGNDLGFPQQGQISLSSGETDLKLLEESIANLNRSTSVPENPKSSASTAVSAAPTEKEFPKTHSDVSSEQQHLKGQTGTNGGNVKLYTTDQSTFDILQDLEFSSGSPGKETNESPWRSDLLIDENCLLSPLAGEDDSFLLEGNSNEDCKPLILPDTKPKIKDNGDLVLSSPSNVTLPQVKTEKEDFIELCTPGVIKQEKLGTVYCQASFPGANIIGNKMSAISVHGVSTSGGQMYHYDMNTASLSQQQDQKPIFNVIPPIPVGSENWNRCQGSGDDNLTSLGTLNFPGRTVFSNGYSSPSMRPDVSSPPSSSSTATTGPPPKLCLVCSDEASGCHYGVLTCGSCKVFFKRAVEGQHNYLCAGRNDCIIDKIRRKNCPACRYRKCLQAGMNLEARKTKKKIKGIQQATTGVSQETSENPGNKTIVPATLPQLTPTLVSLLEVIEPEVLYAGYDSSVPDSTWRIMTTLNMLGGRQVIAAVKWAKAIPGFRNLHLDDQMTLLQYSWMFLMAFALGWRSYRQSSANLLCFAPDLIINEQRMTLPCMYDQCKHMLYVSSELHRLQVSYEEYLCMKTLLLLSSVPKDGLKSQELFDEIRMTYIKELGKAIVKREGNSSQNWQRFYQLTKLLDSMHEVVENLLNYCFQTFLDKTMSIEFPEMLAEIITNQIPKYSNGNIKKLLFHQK

[6] = target: Glucocorticoid receptor (Homo sapiens) (UniProt P04150); assay: GR-EFC Redistribution (AID 451; calls by dose curve; further: potency means the concentration at half of the fitted maximal effect); conditions: CHO-K1 GR-EFC translocation, beta-gal luminescence, 2 h
Procedure, shortened: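 Translocation of GR-ED fusion to nuclear EA restores b-gal, read by luminescence after 1 h room-temperature detection. Engineered CHO-K1 biosensor cells, 1,000/well, exposed 2 h at 37 C to titrations up to 46 uM final.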

[7] = target: Cytochrome P450 2C9 (Homo sapiens) (UniProt P11712); assay: qHTS Assay for Inhibitors and Substrates of Cytochrome P450 2C9 (AID 883); further: potency means the concentration at half of the fitted maximal effect; nearly all actives have a fitted effect of over 60% in size
Procedure, shortened: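 Turnover of Luciferin-H (100uM, KM) by 10nM human CYP2C9 was measured over 60 min at 37C with NADPH regeneration; inhibitors and some substrates reduce luminescence. Data normalized to sulphaphenazole 57uM.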

[8] = target: Cytochrome P450 2C19 (Homo sapiens) (UniProt P33261); assay: qHTS Assay for Inhibitors and Substrates of Cytochrome P450 2C19 (AID 899); further: potency means the concentration at half of the fitted maximal effect; nearly all actives have a fitted effect of over 60% in size
Sequence of Cytochrome P450 2C19 (Homo sapiens) (P33261 whole entry, looked up): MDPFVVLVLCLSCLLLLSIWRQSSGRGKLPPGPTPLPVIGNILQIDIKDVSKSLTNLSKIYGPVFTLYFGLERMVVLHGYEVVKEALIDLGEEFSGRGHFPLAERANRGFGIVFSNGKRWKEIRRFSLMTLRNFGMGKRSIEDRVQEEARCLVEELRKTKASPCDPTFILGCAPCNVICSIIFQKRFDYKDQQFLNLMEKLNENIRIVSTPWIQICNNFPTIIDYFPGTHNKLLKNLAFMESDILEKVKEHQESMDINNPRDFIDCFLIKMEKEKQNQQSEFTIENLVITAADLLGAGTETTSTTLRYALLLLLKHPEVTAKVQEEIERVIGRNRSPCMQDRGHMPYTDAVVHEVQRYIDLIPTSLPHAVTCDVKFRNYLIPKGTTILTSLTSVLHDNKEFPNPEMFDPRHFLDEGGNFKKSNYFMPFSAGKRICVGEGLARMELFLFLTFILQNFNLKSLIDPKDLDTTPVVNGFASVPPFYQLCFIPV
Procedure, shortened: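 Reactions contain 5nM enzyme, 10uM Luciferin-H EGE (KM) and 50mM KPO4; compound preincubates 10 min at 37C, NADPH regeneration starts turnover for 60 min. Luminescence after detection reagent gives activity.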

[9] = qHTS Assay for Lipid Storage Modulators (AID 1519; calls by dose curve); conditions: Drosophila S3 cells, BODIPY lipid droplet/cell ratio, laser cytometry, cells loaded with oleic acid; for activity change, negative = inhibition: at 57.5 µM (top of the series)
Procedure, shortened: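 Cells seeded at 5,000 per well were treated with compounds over a concentration series and loaded with oleic acid (400 uM, as added). Lipid droplet fluorescence (488 nm excitation, 500-530 nm channel) was read by laser-scanning cytometry and normalized to 20 uM Triacsin C.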

[10] = target: Ubiquitin carboxyl-terminal hydrolase 1 (Homo sapiens) (UniProt O94782); assay: Inhibitors of USP1/UAF1: Pilot qHTS (AID 504865);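 further: rhodamine fluorescence freed from ubiquitin-rhodamine substrate followed over time; top concentration of the series differs between compounds; on the % scale 0 is the no-effect control and ±100 the full control effect; nearly all actives have a fitted effect of over 35% in size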
Procedure, shortened: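 Enzyme-free wells gave the negative control, while test wells held 1nM USP1/UAF1 preincubated with compound for 15 min at room temperature. Ub-Rho at 150nM final started the reaction, and fluorescence at 480/540 nm was recorded kinetically.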

[11] = target: DNA dC->dU-editing enzyme APOBEC-3G (Homo sapiens) (UniProt Q9HC16); assay: qHTS for inhibitors of Vif-A3G interactions: Validation (AID 588379); further: 0% is about no effect
Sequence of DNA dC->dU-editing enzyme APOBEC-3G (Homo sapiens) (Q9HC16 whole entry, looked up): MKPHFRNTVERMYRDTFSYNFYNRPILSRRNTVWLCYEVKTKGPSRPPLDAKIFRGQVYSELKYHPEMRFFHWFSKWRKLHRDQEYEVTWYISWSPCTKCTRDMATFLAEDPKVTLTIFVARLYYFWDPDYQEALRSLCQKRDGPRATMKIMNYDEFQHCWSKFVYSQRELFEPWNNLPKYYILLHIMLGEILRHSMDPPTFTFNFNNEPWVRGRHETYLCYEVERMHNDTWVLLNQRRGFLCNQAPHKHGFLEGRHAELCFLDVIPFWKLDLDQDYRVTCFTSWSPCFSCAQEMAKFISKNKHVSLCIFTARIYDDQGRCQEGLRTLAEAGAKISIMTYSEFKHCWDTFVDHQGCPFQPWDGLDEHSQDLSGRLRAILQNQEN
Procedure, shortened: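 Yellow fluorescence (Ex 488, Em 500-530) of Vif-coexpressing HeLa A3G-eYFP cells, scanned by Acumen cytometer, reports blocked A3G degradation. Cells plated at 700/well overnight at 37 deg C before compound addition, then a further overnight compound incubation at 37 deg C.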

[12] = AP1 Signaling Pathway (AID 357; active means well fitted curve in either direction with a large enough effect, not every such curve was filed as active;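 further: ME-180 reporter cells stimulated with EGF at its EC50 level; on the % scale 0 is the no-effect control and ±100 the full control effect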); conditions: ME-180 AP-1-bla reporter, EGF-induced, beta-lactamase ratio, 5 h; at 38 µM (top of the series)
Procedure, shortened: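 Beta-lactamase reporter under AP-1 response element, ME-180 background. Stimulus: EC50 EGF. Compound exposure 5 h, 37 °C. Detection: CCF4, 2.5 h RT, 460/530 nm. Values: AC50 from titration.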

[13] = target: Cytochrome P450 1A2 (Homo sapiens) (UniProt P05177); assay: p450-cyp1a2 (AID 410; calls by dose curve;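 further: -100% = full effect of reference inhibitor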)
Sequence of Cytochrome P450 1A2 (Homo sapiens) (P05177 whole entry, looked up): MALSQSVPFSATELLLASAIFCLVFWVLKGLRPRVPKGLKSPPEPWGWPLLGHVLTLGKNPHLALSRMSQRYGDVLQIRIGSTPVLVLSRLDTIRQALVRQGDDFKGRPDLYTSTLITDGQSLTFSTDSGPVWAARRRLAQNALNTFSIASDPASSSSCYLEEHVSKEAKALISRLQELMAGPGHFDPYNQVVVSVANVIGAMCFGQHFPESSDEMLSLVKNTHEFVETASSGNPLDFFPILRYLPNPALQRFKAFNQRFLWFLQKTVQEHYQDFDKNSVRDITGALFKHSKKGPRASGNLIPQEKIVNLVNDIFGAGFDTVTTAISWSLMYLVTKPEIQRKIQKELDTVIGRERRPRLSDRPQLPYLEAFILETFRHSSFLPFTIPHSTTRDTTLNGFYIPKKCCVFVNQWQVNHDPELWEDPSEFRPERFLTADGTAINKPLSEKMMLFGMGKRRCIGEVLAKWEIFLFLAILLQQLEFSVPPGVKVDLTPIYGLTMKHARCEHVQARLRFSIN
Procedure, shortened: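 Read-out is luminescence from luciferin produced by CYP1A2 demethylation of Luciferin-ME (100uM, at Km). Detection reagent stopped the 60 min NADPH-dependent reaction; signals were normalized to 57 uM furafylline.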

[14] = NFAT Signaling Pathway (AID 444; active means well fitted curve in either direction with a large enough effect, not every such curve was filed as active;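 further: carbachol stimulus at about its EC50 of 1 µM final; on the % scale 0 is the no-effect control and ±100 the full control effect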); conditions: Jurkat NFAT-bla M1, carbachol, beta-lactamase ratio, 5 h; at 38 µM (top of the series)
Procedure, shortened: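 Read-out: CCF4 FRET ratio (460 nm/530 nm) after 1 h RT dye loading, used for %activity and AC50 from titration series. Cells: Jurkat NFAT-β-lactamase/M1 line, treated with compound plus 1 uM carbachol for 5 h, 37 °C.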

[15] = Stat Signaling Pathway (AID 446; active means well fitted curve in either direction with a large enough effect, not every such curve was filed as active;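 further: ME-180 cervical cancer cells given 40 pM IL-6 alongside compound; SIE-controlled beta-lactamase reporter measured as 460/530 nm FRET emission ratio; on the % scale 0 is the no-effect control and ±100 the full control effect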); conditions: ME-180 (cervical carcinoma) SIE beta-lactamase reporter, IL-6 stimulated, 5 h; at 38 µM (top of the series)
Procedure, shortened: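 FRET read-out (405 nm excitation, 460/530 nm emission) of a beta-lactamase reporter under a STAT-inducible element in ME-180 cervical carcinoma cells. Cells with compound receive 40 pM IL-6 for 5 h. Values are normalised to AC90 stimulation and AC90 JAK-inhibitor controls.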

[16] = target: Mitogen-activated protein kinase 10 (Mus musculus) (UniProt Q61831); assay: JNK3 AlphaScreen Assay (AID 530; active means well fitted curve in either direction with a large enough effect, not every such curve was filed as active)
Procedure, shortened: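 Kinase buffer: 20 mM Tris-HCl pH 7.6, 10 mM MgCl2, 1 mM DTT, 0.1 mM Na3VO4, 0.01% Tween-20; ATP 10 uM. Substrate biotin-GST-cJun(1-79), enzyme from activated HepG2 lysates. Detection by Ser73 phospho-antibody AlphaScreen.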

[17] = target: 3',5'-cyclic-AMP phosphodiesterase 4B (Homo sapiens) (UniProt Q07343); assay: qHTS Assay for Inhibitors of PDE-IV (AID 607; active means well fitted activation curve with a large enough effect in the main read-out, with a control signal flat, not every such curve was filed as active; further: % of control where 0% means no effect)
Sequence of 3',5'-cyclic-AMP phosphodiesterase 4B (Homo sapiens) (Q07343 whole entry, looked up): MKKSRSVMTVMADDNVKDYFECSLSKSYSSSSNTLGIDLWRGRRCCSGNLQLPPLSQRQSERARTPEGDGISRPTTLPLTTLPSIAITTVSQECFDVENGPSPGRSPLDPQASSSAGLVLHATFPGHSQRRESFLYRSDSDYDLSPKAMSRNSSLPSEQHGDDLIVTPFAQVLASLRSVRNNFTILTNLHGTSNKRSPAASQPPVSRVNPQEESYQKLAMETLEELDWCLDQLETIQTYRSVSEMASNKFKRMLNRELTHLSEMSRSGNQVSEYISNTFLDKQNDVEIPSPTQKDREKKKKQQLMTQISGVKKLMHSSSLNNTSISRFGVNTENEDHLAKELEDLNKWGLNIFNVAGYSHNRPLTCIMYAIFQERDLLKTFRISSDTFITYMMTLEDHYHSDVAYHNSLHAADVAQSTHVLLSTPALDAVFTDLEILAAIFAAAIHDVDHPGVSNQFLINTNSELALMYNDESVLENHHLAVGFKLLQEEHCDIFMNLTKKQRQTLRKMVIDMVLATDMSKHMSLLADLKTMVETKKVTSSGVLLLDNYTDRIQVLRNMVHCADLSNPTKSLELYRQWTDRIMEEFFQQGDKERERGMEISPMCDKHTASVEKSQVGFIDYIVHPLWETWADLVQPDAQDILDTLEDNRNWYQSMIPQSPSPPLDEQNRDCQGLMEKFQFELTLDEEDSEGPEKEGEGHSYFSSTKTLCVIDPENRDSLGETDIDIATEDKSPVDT
Procedure, shortened: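 Cell-based read-out of cAMP via a modified cyclic nucleotide-gated channel and membrane potential dye (535/590 nm) in HEK293 cells expressing PDE4 endogenously. Compounds tested up to 22.9 uM final; 100 uM RO 20-1724 reference.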

[18] = target: Guanine nucleotide-binding protein G(i) subunit alpha-1 (Homo sapiens) (UniProt P63096); assay: qHTS Assay for Inhibitors of RGS12 GoLoco Motif Activity (Green Fluorophore) (AID 879);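 further: 0% = labeled peptide with Gαi1 and full inhibition = labeled peptide alone without protein; negative values mean loss of peptide binding seen as reduced polarization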
Procedure, shortened: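 A drop in FITC polarization marked displacement of the FITC-tagged RGS12 GoLoco peptide (10 nM) from Gαi1 (50 nM). Compounds were incubated 10 min at room temperature in Tris pH 7.5 buffer containing 150 mM NaCl, 0.1 mM GDP and 0.05% NP40; unlabeled peptide titration served as control.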

[19] = Confirmation and Secondary Assay for Modulators of Hemoglobin Beta Chain Splicing at IVS2 654 locus (AID 910);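 further: HeLa cells stably carrying EGFP split by mutant beta-globin IVS2-654 intron; per-well total GFP intensity by laser scanning cytometry after 2-day treatment; % of control where 0% means no effect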
Procedure, shortened: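 Readout: per-well total peak green fluorescence (488 nm ex, 500–520 nm em) from objects 5–250 µm, reflecting correct splicing of an EGFP-654 reporter. Compounds were applied for 2 days at 37 °C to overnight-plated HeLa EGFP-654 cells; controls were DMSO and 500 nM IVS2-654 PNA.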

[20] = Confirmation and Secondary Assay for Modulators of Hemoglobin Beta Chain Splicing at IVS2 705 locus (AID 930);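 further: HeLa cells stably expressing the EGFP-705 splicing reporter; % of control where 0% means no effect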
Procedure, shortened: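 Restored EGFP fluorescence after 2-day compound exposure reports splicing correction in IVS2-705 EGFP reporter HeLa cells; positive control was 500 nM splice-blocking PNA oligo. Signal measured as well total peak GFP intensity (488 nm excitation).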

[21] = target: Muscarinic acetylcholine receptor M1 (Rattus norvegicus) (UniProt P08482); assay: qHTS Assay for Antagonists of Acetylcholine Muscarinic M1 Receptor: Kinetic Measurement of Intracellular Calcium Response (AID 943);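 further: Fluo-4 calcium signal as peak divided by basal fluorescence over 4 min; nearly all actives have a fitted effect of over 75% in size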
Sequence of Muscarinic acetylcholine receptor M1 (Rattus norvegicus) (P08482 whole entry, looked up): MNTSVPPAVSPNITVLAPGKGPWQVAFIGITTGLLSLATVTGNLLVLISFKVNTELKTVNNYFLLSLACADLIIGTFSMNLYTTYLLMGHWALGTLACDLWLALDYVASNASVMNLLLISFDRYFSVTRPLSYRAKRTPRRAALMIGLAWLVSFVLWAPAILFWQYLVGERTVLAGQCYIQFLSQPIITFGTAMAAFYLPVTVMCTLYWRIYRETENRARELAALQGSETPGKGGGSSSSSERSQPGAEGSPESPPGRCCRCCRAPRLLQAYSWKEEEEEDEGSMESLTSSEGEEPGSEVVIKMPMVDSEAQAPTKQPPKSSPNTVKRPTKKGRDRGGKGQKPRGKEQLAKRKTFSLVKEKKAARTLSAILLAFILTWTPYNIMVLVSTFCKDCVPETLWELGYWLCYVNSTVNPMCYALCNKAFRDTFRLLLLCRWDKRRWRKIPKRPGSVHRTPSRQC
Procedure, shortened: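 Quantitative HTS in CHO-M1 (rat receptor) cells: 10 min compound exposure ahead of 100 nM carbachol, Fluo-4 fluorescence followed 4 min, value expressed as peak-to-basal ratio.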

[22] = target: Muscarinic acetylcholine receptor M1 (Rattus norvegicus) (UniProt P08482); assay: qHTS Assay for Antagonists of Acetylcholine Muscarinic M1 Receptor: Measurement of IP-One Response (AID 944); further: nearly all actives have a fitted effect of over 75% in size
Procedure, shortened: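 Antagonism was measured as loss of carbachol-driven (EC80) IP1 accumulation in CHO cells carrying rat M1, using a homogeneous IP-One TR-FRET kit read at 620 and 665 nm.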

[23] = target: Pyruvate kinase (Leishmania mexicana) (UniProt Q27686); assay: qHTS Validation Assay for Inhibitors of Leishmania Mexicana Pyruvate Kinase (AID 945);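 further: 0% = DMSO only neutral control wells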
Procedure, shortened: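 Purified LmPYK (E451W mutant, 0.2 nM) was incubated 1 h at room temperature with 0.5 mM PEP and 0.1 mM ADP in 50 mM imidazole pH 7.2, 50 mM KCl, 7 mM MgCl2; ATP formed was read by PKLight luminescence, normalized to DMSO wells.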

[24] = target: Pyruvate kinase PKM (Homo sapiens) (UniProt P14618); assay: qHTS Assay for Activators of Human Muscle Pyruvate Kinase (AID 954; active means well fitted curve in the direction sought with a large enough effect, not every such curve was filed as active;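 further: 0% = uninhibited enzyme and -100% = no enzyme or full thiadiazolimine inhibition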)
Sequence of Pyruvate kinase PKM (Homo sapiens) (P14618 whole entry, looked up): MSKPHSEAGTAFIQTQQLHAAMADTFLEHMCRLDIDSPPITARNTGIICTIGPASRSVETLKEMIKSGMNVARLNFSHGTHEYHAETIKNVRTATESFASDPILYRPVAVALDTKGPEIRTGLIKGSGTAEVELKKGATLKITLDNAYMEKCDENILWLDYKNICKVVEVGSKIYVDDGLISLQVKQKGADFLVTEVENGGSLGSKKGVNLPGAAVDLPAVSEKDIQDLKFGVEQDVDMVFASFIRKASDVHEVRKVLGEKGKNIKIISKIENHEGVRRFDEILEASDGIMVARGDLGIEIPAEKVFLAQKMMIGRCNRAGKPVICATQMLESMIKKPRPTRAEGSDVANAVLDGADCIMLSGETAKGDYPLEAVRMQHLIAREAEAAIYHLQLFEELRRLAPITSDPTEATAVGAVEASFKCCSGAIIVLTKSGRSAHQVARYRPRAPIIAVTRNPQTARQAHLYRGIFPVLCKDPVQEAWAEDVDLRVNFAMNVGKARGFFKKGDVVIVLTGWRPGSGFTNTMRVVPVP
Procedure, shortened: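 ATP production by PKM2 detected via luciferase luminescence after 1 h room-temperature reaction (0.1 nM enzyme, PEP at Km 0.5 mM, ADP 0.1 mM, pH 7.2 imidazole buffer). Inhibition scaled to no-enzyme control; activation referenced to 0.3 nM enzyme wells.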

[25] = target: Alpha-galactosidase A (Homo sapiens) (UniProt P06280); assay: Counterscreen for Glucocerebrosidase Inhibitors: qHTS Assay for Human alpha-Galactosidase at pH 4.5 (AID 992); further: 0% is about no effect
Sequence of Alpha-galactosidase A (Homo sapiens) (P06280 whole entry, looked up): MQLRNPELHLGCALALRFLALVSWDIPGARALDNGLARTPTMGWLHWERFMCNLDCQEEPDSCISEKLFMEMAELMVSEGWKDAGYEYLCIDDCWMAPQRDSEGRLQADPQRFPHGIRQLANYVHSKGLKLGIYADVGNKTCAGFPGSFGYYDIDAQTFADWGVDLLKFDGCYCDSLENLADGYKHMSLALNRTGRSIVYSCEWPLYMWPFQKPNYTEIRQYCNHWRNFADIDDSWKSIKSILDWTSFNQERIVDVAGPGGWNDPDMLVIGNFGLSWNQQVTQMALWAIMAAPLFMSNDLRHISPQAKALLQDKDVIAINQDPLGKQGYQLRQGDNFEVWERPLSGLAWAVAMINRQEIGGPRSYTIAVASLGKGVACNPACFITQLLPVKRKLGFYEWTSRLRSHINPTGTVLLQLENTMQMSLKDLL
Procedure, shortened: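 Fluorogenic 1536-well qHTS at pH 4.5 (citrate, Tween-20): 2 nM enzyme, 80 uM 4-MU-alpha-galactoside, 20 min room temperature, NaOH/glycine stop. Titration 0.7 nM to 77 uM, data normalized to no-enzyme and full-activity controls, Hill-fitted AC50.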

[26] = target: alpha-glucosidase (Oryza sativa, rice) (UniProt Q653V4); assay: Counterscreen for Glucocerebrosidase Inhibitors: qHTS Assay for Rice alpha-Glucosidase at pH 5.0 (AID 997);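 further: 0% = full activity with enzyme and -100% = basal without enzyme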
Procedure, shortened: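 Endpoint fluorogenic assay at pH 5.0: compounds (0.7 nM to 77 uM) titrated against 4 nM rice enzyme and 400 uM 4-MU-alpha-glucoside for 20 min at room temperature; NaOH/glycine stop, read ex 365/em 440 nm, Hill-fitted AC50.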

[27] = measured here: cell count channel max response
[28] = measured here: lipid channel max response

CC(=O)N(OCc1ccccc1)[C@@H]1c2cc(C#N)ccc2OC(C)(C)[C@H]1O
inactive: Potency [2] | Potency [3] | Potency [4]
active: Potency [1] 15.8 µM

Nc1nc(Nc2ccccc2)nc2c1ncn2[C@@H]1O[C@@H](CO)[C@H](O)[C@H]1O
-2.49%: max response [9, 27]
active: Potency [7] 0.794 µM | Potency [8] 0.631 µM
-4.59%: max response [9, 28]
inactive: Potency [5] > 46 µM | Potency [6] > 46 µM | activity change, negative = inhibition [9] -4.73% | Potency [10] | Potency [11] | Potency [3]

CC(=O)N[C@@H](C(=O)O)C(C)(C)SN=O
28.4%: max response [9, 28]
inactive: activity change, negative = inhibition [12] -1.8% | Potency [13] | activity change, negative = inhibition [14] 9.84% | activity, negative = inhibition [15] 2.94% | Potency [5] > 46 µM | Potency [16] | Potency [17] | outcome [18] | outcome [19] | outcome [20] | Potency [21] | Potency [22] | Potency [23] | outcome [24] | outcome [25] | outcome [26] | activity change, negative = inhibition [9] 9.07% | Potency [11] | Potency [3]
15.4%: max response [9, 27]

N[C@H]1CCN(O)C1=O
inactive: Potency [5] > 46 µM | Potency [6] > 46 µM | Potency [16] | activity change, negative = inhibition [9] -6.49% | Potency [11] | Potency [3]
-8.46%: max response [9, 27]
-12.7%: max response [9, 28]

COc1cc(C=O)c([N+](=O)[O-])cc1OC
inactive: Potency [2] | Potency [3] | Potency [4]
